HT1080 IDH1KD tx: qHTS for induction of synthetic lethality in tumor cells producing 2HG: qHTS for the HT-1080-IDH1KD cell line; HT-1080 IDH1 knockdown viability, ATP luminescence, 48 h; actives 2% (n = 360,000); Potency, µM (highest dose often 46.1 µM), for inactives: at the highest dose activity, negative = toxicity, hits mostly cytotoxic;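 note: potency is the fitted concentration of half-maximal effect; 0% = DMSO wells and -100% = cell-free medium wells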
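After a 2 h attachment period, IDH1KD HT-1080 cells took pin-transferred compound for 48 h at 37 °C; ATP-based luminescence after 10 min room-temperature reagent incubation reported viability.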
IL1B secr inh: qHTS for Inhibitors of Inflammasome Signaling: IL-1-beta AlphaLISA Primary Screen; THP-1 LPS/ATP IL-1B secretion, AlphaLISA, 16 h; active compounds read low; activity change, % at 57.5 µM; actives 4.7% (n = 360,000); AID 743279, 2014; in the data active = activity change below about -50%; inconclusive = mostly about -30% to -49%
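Secreted IL-1B measured by AlphaLISA bead assay after 16 h compound exposure of THP-1 cells; compounds (final up to 57.5 uM) added 1 h before LPS (250 ng/mL) and ATP (1.25 mM) stimulation; lower signal means less secretion.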
TDP1 cell CPT: qHTS for Inhibitors of human tyrosyl-DNA phosphodiesterase 1 (TDP1): qHTS in cells in presence of CPT; chicken DT40 Tdp1-/-;hTDP1 cells + 20 nM CPT, ATP luminescence, 48 h; Potency, µM (top dose mostly 46.2 µM), inactives show at the highest dose activity change, negative = growth inhibition, actives largely listed as inhibitors; actives 12% (n = 420,000); note: potency is the fitted concentration of half-maximal effect; nearly all actives have a fitted effect of over 55% in size
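Chicken DT40 Tdp1-/- cells complemented with human TDP1, 400 cells/well, exposed to compounds plus 20 nM camptothecin for at least 48 h at 37 C; viability read as ATP content by CellTiter-Glo luminescence.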
HT1080-NT tox: qHTS for induction of synthetic lethality in tumor cells producing 2HG: qHTS for the HT-1080-NT fibrosarcoma cell line; HT-1080-NT fibrosarcoma viability, CellTiter-Glo ATP luminescence, 48 h; Potency, µM (doses to about 46.1 µM), inactives show top-dose activity, negative = less viability, usual class: cytotoxic; actives 1.6% (n = 360,000);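 note: NT is the 2HG producing partner of a matched IDH1 knockdown line; potency is the fitted concentration of half-maximal effect; 0% = DMSO-treated cells and -100% = media-only wells without cells; nearly all actives have a fitted effect of over 55% in size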
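750 cells/well, RPMI + 5% FBS; 2 h settle, compound pin-transfer, 48 h at 37 degrees C. CellTiter-Glo 10 min RT, luminescence. Normalized to DMSO and media-only wells.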
DT40 TDP1 no CPT: qHTS for Inhibitors of human tyrosyl-DNA phosphodiesterase 1 (TDP1): qHTS in cells in absence of CPT | DT40 Tdp1-/- hTDP1 cells, no CPT, ATP luminescence, 48 h | Potency, µM (series often up to 46.2 µM), without a hit: at the highest dose activity change, negative = growth inhibition, actives largely listed as inhibitors | actives 15% (n = 420,000) | AID 686978, 2013; note: potency is the fitted concentration of half-maximal effect; nearly all actives have a fitted effect of over 55% in size
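Readout: luminescence from CellTiter-Glo after 30 min in the dark at RT. Cells: DT40 Tdp1-/- with stable hTDP1, 400/well. Exposure: compounds alone, ≥48 hr, 37 °C.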
12-LOX inh: Primary qHTS assay for inhibitors of human arachidonate 12S-lipoxygenase (ALOX12): Round 2. Potency, µM (titrated, usually from 108 µM), without a hit: top-dose activity change, negative = inhibition, actives largely listed as inhibitors. purified 12hLO, xylenol orange hydroperoxide absorbance. Polyunsaturated fatty acid lipoxygenase ALOX12 (Homo sapiens), P18054. actives 1.1% (n = 580,000). AID 1671190, 2021; note: potency is the fitted concentration of half-maximal effect
Target sequence (P18054 whole entry, looked up): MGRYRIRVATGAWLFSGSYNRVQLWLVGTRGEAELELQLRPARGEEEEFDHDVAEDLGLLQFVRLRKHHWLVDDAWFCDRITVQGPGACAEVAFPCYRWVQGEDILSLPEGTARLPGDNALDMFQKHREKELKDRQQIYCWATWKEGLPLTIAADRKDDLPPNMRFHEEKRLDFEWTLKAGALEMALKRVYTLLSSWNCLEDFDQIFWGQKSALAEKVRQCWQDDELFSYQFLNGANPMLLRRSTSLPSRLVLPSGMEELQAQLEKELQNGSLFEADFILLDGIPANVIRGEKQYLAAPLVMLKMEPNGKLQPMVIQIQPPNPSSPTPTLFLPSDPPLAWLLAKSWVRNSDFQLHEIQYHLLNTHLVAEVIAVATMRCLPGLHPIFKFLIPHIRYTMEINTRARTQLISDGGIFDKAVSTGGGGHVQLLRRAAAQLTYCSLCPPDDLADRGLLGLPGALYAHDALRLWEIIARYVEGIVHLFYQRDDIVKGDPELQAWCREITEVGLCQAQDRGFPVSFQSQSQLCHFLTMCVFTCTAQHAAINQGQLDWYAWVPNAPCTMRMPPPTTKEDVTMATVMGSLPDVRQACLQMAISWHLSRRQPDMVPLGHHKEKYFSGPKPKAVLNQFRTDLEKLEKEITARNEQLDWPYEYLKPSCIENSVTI
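Purified human 12hLO (150 nM final) in 25 mM Hepes, 0.01% Triton X-100, pH 7.0 was preincubated 15 min at room temperature with compound. Then 40 uM arachidonic acid was added, 30 min. Hydroperoxide was read by Fe-XO absorbance ratio 573/405 nm.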
Active calls of the source: *; ? = inconclusive; . = no result given; ! = repeats disagree; [ ] = remark or other dose. The sample as a whole holds a higher share of hits than the screen did. Unless noted, calls come from the whole dose curve; as a rule, active = well fitted curve in the direction sought with a large enough effect; inconclusive = small, poorly fitted or top-dose-only effect, or another doubt; inactive = no such curve, though single readings can be large; an effect the other way counts as inactive or inconclusive. Unless noted, % is set by controls: 0 for no effect and ±100 for the full control effect.

SMILES	HT1080 IDH1KD tx	IL1B secr inh	TDP1 cell CPT	HT1080-NT tox	DT40 TDP1 no CPT	12-LOX inh
CCOC(=O)c1ccc(Nc2cc(C)nc(C)c2C(=O)OCC)cc1	-9.8%	24.6	?	-3.8%	18.4µM*	?
COc1cc(OC)cc(C(=O)Nc2cc(NC(=O)c3ccco3)ccc2OC)c1	?	-23.3	23.1µM*	-12.3%	18.4µM*	-10.8%
CC(/C=C/c1ccccc1)=N/NC(=O)c1cccc(Br)c1	?	-29.0	?	-21.2%	23.1µM*	-1.1%
O=C1Nc2ccccc2C12Nc1ccccc1-c1nc3ccccc3n12 (stereo not given)	-15.4%	-22.7	?	-7.1%	23.1µM*	?
COc1ccc([C@H]2C[C@@H](O)[C@@H](O)[C@@H]2NS(=O)(=O)c2ccccc2)cc1	.	.	.	.	.	7.5%[176 µM]
CNC(=O)c1cc(S(=O)(=O)NCc2ccncc2)ccc1OC	-1.5%	-15.5	-25.6%	-2.6%	-27.2%	0.0%
CCCCn1c(=NC(=O)c2ccc3c(c2)OCO3)c(C#N)cc2c(=O)n3cccc(C)c3nc21	3.7%[9.24 µM]	0.0	7.31µM*	3.5%	9.2µM*	?
COC(=O)[C@@]12C[C@@H](CC(=O)NCC34CC5CC(CC(C5)C3)C4)C(=O)N(CCc3ccc(OC)c(OC)c3)C1=CCC(C)(C)C2	?	-97.7*	16.4µM*	?	14.6µM*	?
CN(C)CCCNC1CCCCC1	.	.	.	.	.	-13.4%
Cc1ccc(C)c(N2CCN(C(=O)C3CCN(C(=O)c4cc5sccc5n4C)CC3)CC2)c1	.	.	9.2µM*	.	8.2µM*	7.2%
Cn1ccsc1=NC(=O)c1ccc([N+](=O)[O-])o1	-21.4%	-28.9	18.4µM*	-19.2%	?	-23.8%
COc1ccc(OC)c(/C=N/Nc2nncn2/N=C/c2cc(OC)ccc2OC)c1	14.6µM*	?	8.2µM*	?	7.31µM*	12.9%
Cc1cnccc1N1CCCN(C(=O)C2CCOc3ccccc3C2)CC1 (stereo not given)	.	.	.	.	.	16.7%
COC(CNC(=O)c1ccc2c(c1)ncn2-c1ccc(C)cc1C)OC	21.0%	13.7	25.9%	28.0%	-9.2%	?
O=C(Cn1nc2n(c1=O)CCCCC2)NCc1ccc(F)cc1	.	.	.	.	.	38.0%
COc1ccc(C(C)NC(=S)NCc2ccc(F)cc2)cc1 (stereo not given)	-10.4%	22.2	18.4µM*	-16.8%	?	?
O=c1[nH]c(N/N=C\c2ccc3c(c2)OCO3)nc2ccccc12	-11.3%	-24.3	?	1.8%	23.1µM*	?
CCC(C(=O)NCCC(C)C)N(C(=O)Cn1nnc(-c2ccc(C)cc2)n1)c1cccc(O)c1 (stereo not given)	.	.	?	.	16.4µM*	-38.5%
Cn1ccnc1CN1C[C@@H]2C[C@H]1C(=O)N(Cc1ccccn1)c1ccccc1O2	.	.	.	.	.	61.2%[176 µM]
Cc1ccc(-c2noc([C@@H]3C[C@H](NC(=O)CC(C)(C)CC(=O)O)CN3C)n2)cc1	.	.	.	.	.	11.1%[176 µM]
CCn1c(C)cc(/C=C2/NC(=O)N(c3ccccc3)C2=O)c1C	11.1%	-10.4	?	1.8%	?	-8.1%
Cc1nc2sccn2c1-c1csc(NCc2ccccc2)n1	7.0%	-73.3*	16.4µM*	?	13µM*	?
COCCNC(=O)c1cccc(Nc2nc3ccccc3n3nnnc23)c1	.	.	-7.4%	.	?	-2.5%
Cc1cccc(C)c1-n1ncc(C(=O)NCCN2CCN(C)CC2)c1C1CCN(C(=O)OC(C)(C)C)CC1	.	.	?	.	?	-15.3%
CCOC(=O)C1(Cc2ccccc2C)CCCN(Cc2cnc(C)s2)C1 (stereo not given)	.	.	.	.	.	0.3%
SMILES	HT1080 IDH1KD tx	IL1B secr inh	TDP1 cell CPT	HT1080-NT tox	DT40 TDP1 no CPT	12-LOX inh
COC(=O)C(=C/C=C/c1ccccc1)C(=O)OC	.	.	.	.	.	-14.6%
O=C(CN1CC[n+]2c(-c3ccccc3)csc21)c1ccc(Br)cc1	-0.3%	-54.1*	2.91µM*	20.6µM*	2.06µM*	?
CC(=O)c1cccc(NC(=O)c2ccc(Cl)c(S(=O)(=O)N3CCOCC3)c2)c1	.	.	?	.	0.461µM*	-23.4%
CN(C1=NS(=O)(=O)N=C(N(C)c2ccccc2)O1)c1ccccc1	?	-102.4*	?	?	?	1.7%
CC(=O)Nc1cccc(-c2ccnc3c2CC(C)(C(=O)Nc2cccc(NS(C)(=O)=O)c2)O3)c1 (stereo not given)	-25.8%	-19.3	-6.7%	-15.8%	-27.5%	3.3%
CC(C)(C)C(=O)NNc1nc(-c2ccccc2)c2cc(Br)ccc2n1	-24.9%	-16.1	16.4µM*	-5.5%	13µM*	?
COc1ccc(C(=O)NCCNc2ccccc2[N+](=O)[O-])cc1	-7.4%	?	?	2.8%	-22.3%	-7.2%
Cc1ccc(-n2ncc(C(=O)N3CCc4ccccc4C3)c2C2CCN(C(=O)OC(C)(C)C)CC2)cc1C	.	.	10.3µM*	.	?	-21.7%
COc1ccccc1N1CCN(C2CCN(S(=O)(=O)c3ccc(C)cc3)CC2)CC1	-9.0%	-5.8	-29.3%	-19.0%	?	-6.6%
Cc1ccc(S(=O)(=O)C(CNC(=O)C(=O)NCCc2ccccc2)c2ccco2)cc1 (stereo not given)	.	.	?	.	?	2.4%
O=C(NNC(=S)Nc1ccc(Cl)c(Cl)c1)c1ccccn1	?	101.1	2.91µM*	-18.8%	1.46µM*	?
CCOC(=O)C1=C(CN(CCOC)Cc2ccco2)NC(=O)NC1c1cccs1 (stereo not given)	.	.	.	.	.	-16.6%
Cc1ccc(C)c(N2CCN(C(=O)c3cc4sccc4n3C)CC2)c1	?	-16.5	?	?	?	-7.5%
CC(C)(C)c1ccc(OCCCNCc2ccccc2)cc1	-4.4%	-102.3*	?	-8.1%	?	?
Cc1ccc(C)c(OCCCOc2ccc(Cl)cc2/C=N/NC(N)=O)c1	.	.	.	.	.	-7.9%
O=C(CSc1ccc(Cl)cc1)Nc1ccc(NC(=O)c2ccco2)cc1	1.9%	-10.6	-1.4%	20.0%	-10.1%	-8.5%
CCOc1ccc(-c2c(C)nn3c(C)c(C(=O)NCc4ccc(C)o4)cnc23)cc1OCC	.	.	?	.	?	-10.0%

Bioassay records (PubChem BioAssay)
